Hits are enriched below; roughly 12% of the tested compounds scored in any of these assays.
Sfp inh: Sfp phosphopantetheinyl transferase inhibition | Biochemical Sfp PPTase activity, qHTS | Q9F4F7 | AID 1490 | 3.5% of 310,000 active | Potency, µM, usual class: inhibitors;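 note: the enzyme is Sfp with the accession as filed and its product quenches rhodamine fluorescence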
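Sfp 15 nM + cpd, 15 min RT; start w/ rhodamine-CoA 5 uM, BHQ-2-YbbR 12.5 uM (final); 50 mM Hepes pH 7.6, 10 mM MgCl2, 0.01% NP-40, 0.01% BSA; read 525/598 nm at 0 and 30 min.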
HP1b chromo inh: blocks HP1-beta chromodomain binding to methylated histone tails | P83916 | AlphaScreen HP1-beta / biotin-H3K9me3 peptide binding | Potency, µM (highest dose often 114 µM), hits mostly inhibitors | 0.56% of 390,000 active | AID 540317; note: nearly all actives have a fitted effect of over 70% in size
Target sequence (P83916 whole entry, looked up): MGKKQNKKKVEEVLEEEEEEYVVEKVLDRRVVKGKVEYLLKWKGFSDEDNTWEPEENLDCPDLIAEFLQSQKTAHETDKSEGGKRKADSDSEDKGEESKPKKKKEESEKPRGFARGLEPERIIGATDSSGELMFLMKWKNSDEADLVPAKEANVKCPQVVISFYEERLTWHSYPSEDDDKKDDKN
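Compound inhibition of the preformed complex between 50 nM HP1-beta and 50 nM biotinylated H3K9me3 peptide was read by AlphaScreen. Buffer was PBS pH 7.4 with 0.01% Tween-20. Incubations ran 30 min at room temperature, with 10 ug/mL donor/acceptor beads.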
G9a block: blocks human histone lysine methyltransferase G9a; 8.8% of 350,000 active; Potency, µM (highest dose often 102 µM), actives largely listed as inhibitors; Q96KQ7; G9a H3K9 monomethylation, AlphaScreen, 2 h; AID 504332; note: nearly all actives have a fitted effect of over 75% in size
Target sequence (Q96KQ7 913-1193 limits assumed): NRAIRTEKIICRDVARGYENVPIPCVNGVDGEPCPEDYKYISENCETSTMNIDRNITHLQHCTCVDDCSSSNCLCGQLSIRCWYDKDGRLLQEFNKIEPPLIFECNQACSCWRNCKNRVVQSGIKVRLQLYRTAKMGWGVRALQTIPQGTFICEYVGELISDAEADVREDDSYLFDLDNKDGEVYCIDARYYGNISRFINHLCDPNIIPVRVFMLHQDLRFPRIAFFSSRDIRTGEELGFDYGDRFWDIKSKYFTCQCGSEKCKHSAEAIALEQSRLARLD
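Readings reflect AlphaScreen signal from monomethyl-H3K9 antibody detection. HMT at 20 nM; substrate b-H3K9 500 nM; cofactor SAM 20 uM; 2 h RT reaction; compounds tested as titrations in qHTS with 15 min preincubation.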
BAZ2B inh: blocks human BAZ2B. Q9UIF8. AlphaScreen BAZ2B-H3K14Ac peptide displacement. Potency, µM (doses to about 114 µM), hits mostly inhibitors. 4.4% of 360,000 active. AID 504333; note: nearly all actives have a fitted effect of over 60% in size
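Protein-peptide AlphaScreen: BAZ2B 50 nM, b-H3K14Ac 50 nM, 1x PBS pH 7.4 + 0.01% Tween-20. Preincubation 30 min RT; cpd 30 min RT (top 110 uM); beads 20 min RT, light-protected.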
JMJD2A Tudor inh: blocks the human JMJD2A Tudor domain | AlphaScreen JMJD2A-Tudor / H3K4me3 peptide binding | AID 504339 | O75164 | Potency, µM (series often up to 114 µM), usual class: inhibitors | 4.4% of 390,000 active; note: nearly all actives have a fitted effect of over 50% in size
TDP1 inh: blocks human tyrosyl-DNA phosphodiesterase 1; Q9NUW8; recombinant TDP1, AlphaScreen DNA substrate cleavage; Potency, µM (series often up to 130 µM), usual class: inhibitors; 0.28% of 350,000 active; note: nearly all actives have a fitted effect of over 40% in size
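Tdp1 1 nM final; 15 min RT w/ cpd; substrate 15 nM, 5 min; beads 10 ug/ml, 10 min; AlphaScreen read. Neg ctrl: no enzyme.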
Numbers stand for hits; n = inactive; u = inconclusive; x = not tested or not shown; ! = a repeat was not active; [ ] = another dose, or the depositor's remark. Calls come from the whole dose curve; as a rule, active = well fitted curve in the direction sought with a large enough effect; inconclusive = small, poorly fitted or top-dose-only effect, or another doubt; inactive = no such curve, though single readings can be large; an effect the other way counts as inactive or inconclusive.

SMILES	Sfp inh	HP1b chromo inh	G9a block	BAZ2B inh	JMJD2A Tudor inh	TDP1 inh
COC1CC(C)C(OC)c2cc(O)cc(c2O)NC(=O)C(C)=CC=CC(C)C(OC(N)=O)C(C)=CC(C)C1OC (stereo unspecified)	x	70.8µM	x	x	89.1µM	x
NCC[C@H](NC(=O)[C@@H](N)CCCN=C(N)N[N+](=O)[O-])C(N)=O	u	x	x	x	x	n
O=C1C(Cl)=C(Cl)C(=O)C(Cl)=C1Cl	n	x	u	x	x	x
CSc1ncc(/C=C2/C(=O)NC(=O)N(c3ccc(Cl)cc3)C2=O)cn1	56µM	n	8.9µM	n	u	n
Ic1ccccc1CNC1C2CCN(CC2)C1C(c1ccccc1)c1ccccc1 (stereo unspecified)	x	x	2µM	x	x	n
Ic1ccccc1CN[C@@H]1C2CCN(CC2)[C@@H]1C(c1ccccc1)c1ccccc1	x	u	1.58µM	39.8µM	17.8µM	x
CCOc1ccc(/C=C2/C(=O)NC(=O)N(CCc3ccc(F)cc3)C2=O)cc1	u	n	u	n	n	n
NC(Cn1ccc(=O)[nH]c1=O)C(=O)O (stereo unspecified)	x	x	n[12.7 µM]	x	x	n
Oc1cc(Cl)cc(Cl)c1	x	x	x	x	x	n
CC1=C(O)C(=O)[C@H]2O[C@@H]2C1=O	4µM	x	x	x	x	n
COP(=O)(OC)C1(O)C(=O)Nc2ccc(Br)cc21 (stereo unspecified)	n	n	8.91µM	n	n	n
CCC/C=C/C=C/C(=O)OC1/C(=C/C(=O)OC)CC2CC(C(C)O)OC(=O)CC(O)CC3CC(OC(C)=O)C(C)(C)C(O)(CC4C/C(=C/C(=O)OC)CC(/C=C\C(C)(C)C1(O)O2)O4)O3 (stereo unspecified)	n	x	n[12.7 µM]	x	x	x
CCOc1ccc(CCNC(=O)c2cc3c(-c4ccc(OC)c(OC)c4)nn(C)c3s2)cc1OCC	x	n	u	x	u	n
COC(=O)c1cn(S(=O)(=O)c2ccccc2)c2ccccc12	u	n	u	n	n	x
Fc1ccc(C(OCCN2CCN(CCCc3ccccc3)CC2)c2ccc(F)cc2)cc1	n	n	u	x	50µM	n
CCCC(=O)Cl	x	x	x	x	x	n
CCOc1ccc(Cc2c(O)[nH]c(=O)[nH]c2=O)cc1	20µM	n	u	n	n	n
OC(CNCCc1c[nH]c2ccccc12)C(F)(F)F (stereo unspecified)	n	n	x	n	n	n
O=c1[nH]c(=O)n(Cc2ccco2)c(O)c1C=NCc1ccco1	25µM	n	n[0.501 µM]	56µM	n	n
C=CCc1cc(C=C2C(=O)N(C)C(=O)N(C)C2=O)cc(OCC)c1OCc1ccccc1	32µM	n	n	n	u	x
O=C1NC(=O)C(=Cc2ccc(-c3cc(Cl)ccc3[N+](=O)[O-])o2)C(=O)N1	n	u	4µM	45µM	25µM	n
CCOC(=O)c1c(C)n(COCCO)c2ccc(O)cc12	n	n	n	n	n	n
O=C1NC(=O)C(=Cc2ccc(-c3ccccc3[N+](=O)[O-])o2)C(=O)N1	22µM	n	x	u	u	n
COc1cc(CC2(CCc3ccncc3)C(=O)NC(=O)NC2=O)cc(OC)c1OC	n	n	n	n	n	n
CCN(CC)C(=O)CN1CCN(c2ccccc2F)CC1	n	u	32µM	u	8.9µM	n
SMILES	Sfp inh	HP1b chromo inh	G9a block	BAZ2B inh	JMJD2A Tudor inh	TDP1 inh
COc1cc(C=C2C(=O)NC(=O)NC2=O)ccc1O	u	n	n[12.7 µM]	n	n	n
COC[C@H]([C@@H](O)[C@@H](O)C(=O)NCC[C@@H](C)c1nc(/C=C/C[C@H]2OC3(C[C@H](O)[C@H]2C)OC([C@@H](C[C@@H](O)[C@@H](C)[C@@H](O)[C@@H](C)/C=C(C)/C(C)=C/C=C/C(C)=C\C#N)OC)[C@@H](OP(=O)(O)O)C3(C)C)co1)N(C)C (stereo partly specified)	n	x	n	x	x	n
c1ccc(CCCN2CCN(CCOC(c3ccccc3)c3ccccc3)CC2)cc1	n	n	10µM	x	56µM	n
CC(C)c1ccc(N2C(=O)NC(=O)/C(=C/C=C/c3ccco3)C2=O)cc1	n	n	50µM	u	u	n
NC(=O)C1=CN(C2OC(COP(=O)(O)OP(=O)(O)OC[C@H]3O[C@@H](n4cnc5c(N)ncnc54)[C@H](OP(=O)(O)O)[C@H]3O)C(O)C2O)C=CC1 (stereo partly specified)	x	x	n	x	x	n
CC(CN)CC(=O)O (stereo unspecified)	n	x	n	x	x	n
C/C=C/C=O	x	x	x	x	x	n
COc1ccc(CCn2c(O)c(C=Nc3ccc(NC(C)=O)cc3)c(=O)[nH]c2=O)cc1OC	n	n	n	u	n	x
CCOP(=S)(OCC)SCSP(=S)(OCC)OCC	x	n	x	x	n	x
O=C(COC(=O)c1cccnc1Cl)NCCc1ccc(F)cc1	x	n	x	x	n	n
O=C1CC(O)(CF)CCO1 (stereo unspecified)	n	x	x	x	x	n
Cn1c(N)c(Sc2ccccc2[N+](=O)[O-])c(=O)n(C)c1=O	n	n	45µM	n	n	n
N[C@@H](Cn1ccc(=O)[nH]c1=O)C(=O)O	x	x	1.5µM	x	x	x
O=c1c2ccccc2cnn1Cc1n[nH]c(=S)n1C1CC2CCC1C2 (stereo unspecified)	n	n	n	n	3.16µM	x
OC[C@@H]1[C@@H](O)[C@H](O)[C@H]2[C@@H](O)CCN21	n	x	x	x	x	n
Cc1ccccc1N1C(=O)CC(=O)NC1=O	56µM	n	45µM	n	n	n
O=C1NC(=S)NC(=O)C1=Cc1c(Cl)cccc1Cl	x	n	x	x	n	x
Nc1c(C(=O)Nc2ccc(F)c(Cl)c2)sc2nc3c(cc12)N1CCC3CC1	x	n	8.9µM	n	u	n
COc1ccc(C=C2C(=O)NC(=S)NC2=O)cc1	x	u	x	x	89µM	x
CC(=O)Nc1ccc(N=Cc2c(O)n(Cc3ccco3)c(=O)[nH]c2=O)cc1	n	n	50µM	n	n	18µM
CCN1CCN(Cc2ccc(C)cc2C)CC1	n	n	56µM	u	n	n
CN1C(=O)C(Cc2c[nH]c3ccccc23)C(=O)N(C)C1=O	40µM	x	13µM	n	x	n
Cc1nc2ccc(P(=O)(O)O)cc2s1	n	x	45µM	u	x	x
CC(C)NC(=O)N1CCCC2(CCN(C(=O)Oc3ccccc3)CC2)C1	n	x	n[12.7 µM]	x	x	x
Fc1ccccc1CNC1CN2CCC1CC2 (stereo unspecified)	n	n	u	n	40µM	n
O=C1NC(=O)N(Cc2cccs2)C(=O)/C1=C/c1ccc(N2CCOCC2)cc1	50µM	n	u	u	n	n
